Measured values taken from PubChem BioAssay AID1159580 (chemical genetic matrix, 2015).
The campaign covered roughly 5,500 compounds. About 2,000 (36%) were called active. Another 18% or so got no clear call; they are omitted. Cut-off read from the data, not from the text of the source: active = normalized growth mostly below about 0.91 (no sharp cut-off); inconclusive = no clear call, values can overlap the other calls; inactive = mostly above about 0.92. The list shows a part of the results.

Assay: chemical genetic growth profiling, strain panel (AID 1159580);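 note: tested at 20 µM; growth read once vehicle control cultures reached saturation at 30 °C; 1 = growth at the plate median or of vehicle wells; lower values mean less growth of the strain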
Conditions: growth OD

Measured: normalized growth

C=C1C2CC[C@@]3(C)[C@H](c4ccoc4)OC(=O)C[C@]13O[C@H]1CC(O)C(C)(C)C(CC(=O)OC)[C@@]21C (stereo not given in full)
inactive: S. cerevisiae deletion strains, locus YJL187C, strain SWE1, active compounds read low 0.971 | S. cerevisiae deletion strains, locus YJR043C, strain POL32, active compounds read low 1.01 | S. cerevisiae deletion strains, locus YJR066W, strain TOR1, active compounds read low 0.922 | S. cerevisiae deletion strains, locus YKL009W, strain mrt4, active compounds read low 1 | S. cerevisiae deletion strains, locus YKL068W, active compounds read low 1.01 | S. cerevisiae deletion strains, locus YKL085W, strain MDH1 (second series), active compounds read low 0.999 | S. cerevisiae deletion strains, locus YKL085W, strain MDH1, active compounds read low 0.999 | S. cerevisiae deletion strains, locus YKL160W, strain elf1, active compounds read low 0.984 | S. cerevisiae deletion strains, locus YKL190W, strain CNB1, active compounds read low 0.987 | S. cerevisiae deletion strains, locus YKR001C, strain vps1, active compounds read low 0.999 | S. cerevisiae deletion strains, locus YKR026C, strain gcn3, active compounds read low 0.985 | S. cerevisiae deletion strains, locus YKR091W, strain srl3, active compounds read low 0.965 | S. cerevisiae deletion strains, locus YLL001W, strain dnm1, active compounds read low 0.989 | S. cerevisiae deletion strains, locus YLL026W, active compounds read low 0.974 | S. cerevisiae deletion strains, locus YLL041C, strain sdh2, active compounds read low 0.971 | S. cerevisiae deletion strains, locus YLR027C, strain aat2, active compounds read low 0.99 | S. cerevisiae deletion strains, locus YLR039C, strain RIC1, active compounds read low 0.963 | S. cerevisiae deletion strains, locus YLR058C, strain SHM2, active compounds read low 1 | S. cerevisiae deletion strains, locus YLR102C, strain apc9, active compounds read low 1.01 | S. cerevisiae deletion strains, locus YLR113W, strain HOG1, active compounds read low 0.996 | S. cerevisiae deletion strains, locus YLR221C, strain rsa3, active compounds read low 0.981 | S. cerevisiae deletion strains, locus YLR258W, strain gsy2, active compounds read low 0.977 | S. cerevisiae deletion strains, locus YLR262C, strain YPT6 (second series), active compounds read low 0.925 | S. cerevisiae deletion strains, locus YLR268W, strain sec22, active compounds read low 1.01 | S. cerevisiae deletion strains, locus YLR320W, strain mms22, active compounds read low 0.97 | S. cerevisiae deletion strains, locus YLR342W, strain FKS1 (second series), active compounds read low 1.02 | S. cerevisiae deletion strains, locus YLR342W, strain FKS1, active compounds read low 0.971 | S. cerevisiae deletion strains, locus YLR357W, strain rsc2, active compounds read low 0.998 | S. cerevisiae deletion strains, locus YLR370C, strain arc18, active compounds read low 0.981 | S. cerevisiae deletion strains, locus YLR371W, strain rom2, active compounds read low 1.02 | S. cerevisiae deletion strains, locus YLR384C, strain iki3, active compounds read low 0.964 | S. cerevisiae deletion strains, locus YLR418C, strain cdc73, active compounds read low 0.998 | S. cerevisiae deletion strains, locus YML016C, strain PPZ1, active compounds read low 1.01 | S. cerevisiae deletion strains, locus YML032C, strain rad52, active compounds read low 1.03 | S. cerevisiae deletion strains, locus YML120C, strain ndi1, active compounds read low 0.99 | S. cerevisiae deletion strains, locus YML124C, strain tub3, active compounds read low 1.01 | S. cerevisiae deletion strains, locus YMR058W, strain fet3, active compounds read low 0.97 | S. cerevisiae deletion strains, locus YMR078C, strain ctf18, active compounds read low 1.01 | S. cerevisiae deletion strains, locus YMR125W, strain sto1, active compounds read low 0.972 | S. cerevisiae deletion strains, locus YMR129W, active compounds read low 0.989 | S. cerevisiae deletion strains, locus YMR205C, strain PFK2, active compounds read low 0.962 | S. cerevisiae deletion strains, locus YMR223W, strain ubp8, active compounds read low 1.01 | S. cerevisiae deletion strains, locus YMR231W, strain pep5, active compounds read low 0.971 | S. cerevisiae deletion strains, locus YMR307W, strain GAS1, active compounds read low 1.06 | S. cerevisiae deletion strains, locus YNL067W, strain RPL9B, active compounds read low 1.01 | S. cerevisiae deletion strains, locus YNL071W, strain lat1, active compounds read low 0.974 | S. cerevisiae deletion strains, locus YNL183C, strain NPR1, active compounds read low 0.974 | S. cerevisiae deletion strains, locus YNL209W, strain ssb2, active compounds read low 0.979 | S. cerevisiae deletion strains, locus YNL233W, strain BNI4, active compounds read low 0.972 | S. cerevisiae deletion strains, locus YNL248C, strain rpa49, active compounds read low 0.971 | S. cerevisiae deletion strains, locus YNL250W, strain rad50, active compounds read low 1.02 | S. cerevisiae deletion strains, locus YNL271C, strain bni1, active compounds read low 1.01 | S. cerevisiae deletion strains, locus YNL298W, strain CLA4, active compounds read low 1.01 | S. cerevisiae deletion strains, locus YNL307C, strain MCK1, active compounds read low 1.01 | S. cerevisiae deletion strains, locus YNL322C, strain KRE1 (second series), active compounds read low 0.985 | S. cerevisiae deletion strains, locus YNR049C, strain mso1, active compounds read low 0.969 | S. cerevisiae deletion strains, locus YNR052C, strain pop2, active compounds read low 1.02 | S. cerevisiae deletion strains, locus YOL012C, strain htz1 1.88 | S. cerevisiae deletion strains, locus YOL147C, strain pex11, active compounds read low 1.02 | S. cerevisiae deletion strains, locus YOR001W, strain rrp6, active compounds read low 0.969 | S. cerevisiae deletion strains, locus YOR061W, strain CKA2, active compounds read low 1 | S. cerevisiae deletion strains, locus YOR069W, strain VPS5, active compounds read low 1.01 | S. cerevisiae deletion strains, locus YOR070C, strain gyp1, active compounds read low 0.978 | S. cerevisiae deletion strains, locus YOR080W, strain dia2, active compounds read low 0.979 | S. cerevisiae deletion strains, locus YOR083W, strain WHI5, active compounds read low 0.981 | S. cerevisiae deletion strains, locus YOR106W, strain vam3, active compounds read low 0.955 | S. cerevisiae deletion strains, locus YOR136W, strain idh2, active compounds read low 1.02 | S. cerevisiae deletion strains, locus YOR144C, strain elg1, active compounds read low 1.03 | S. cerevisiae deletion strains, locus YOR184W, strain ser1, active compounds read low 1.01 | S. cerevisiae deletion strains, locus YOR231W, strain MKK1, active compounds read low 0.991 | S. cerevisiae deletion strains, locus YOR265W, strain rbl2, active compounds read low 0.986 | S. cerevisiae deletion strains, locus YOR270C, strain vph1, active compounds read low 0.878 | S. cerevisiae deletion strains, locus YOR290C, strain snf2, active compounds read low 0.987 | S. cerevisiae deletion strains, locus YOR316C, strain cot1, active compounds read low 1.01 | S. cerevisiae deletion strains, locus YPL051W, strain arl3, active compounds read low 0.975 | S. cerevisiae deletion strains, locus YPL078C, strain atp4, active compounds read low 0.981 | S. cerevisiae deletion strains, locus YPL106C, strain sse1, active compounds read low 0.973 | S. cerevisiae deletion strains, locus YPL240C, strain hsp82, active compounds read low 0.98 | S. cerevisiae deletion strains, locus YPL256C, strain CLN2, active compounds read low 0.939 | S. cerevisiae deletion strains, locus YPR119W, strain clb2, active compounds read low 1.02 | S. cerevisiae deletion strains, locus YPR141C, strain kar3, active compounds read low 1.02 | S. cerevisiae deletion strains, locus YPR163C, strain tif3, active compounds read low 1.02 | S. cerevisiae deletion strains, locus YPR167C, strain met16, active compounds read low 1.01 | S. cerevisiae deletion strains, strain wtn01, active compounds read low 1.01 | S. cerevisiae strains, strain wild type, active compounds read low 0.998
